Bioassay records from PubChem BioAssay.
NPC1 promoter act = activators of NPC1 promoter. hit rate 2.4% among 320,000. Potency, µM (highest dose often 9.22 µM), hits mostly activators. Huh7 NPC1 promoter luciferase reporter, 24 h. AID 485313; also: nearly all actives have a fitted effect of over 60% in size
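NPC1 promoter–luciferase Huh7 cells; 24 h compound; luminescence.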
SMN2 splice enh = increases expression of the SMN2 splice variant | HEK293 SMN2-luciferase splicing reporter, luminescence, 30-36 h | hit rate 2.8% among 210,000 | Potency, µM (series often up to 46.1 µM), most hits filed as activators; also: nearly all actives have a fitted effect of over 55% in size
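qHTS luciferase splicing reporter: luminescence rises when SMN2 exon 7 is included in transfected HEK293 cells. Compound exposure lasted 30-36 h at 37C, with 4.5 mM final sodium butyrate as control, followed by a ONE-Glo read.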
ELG1 genotox = inducers of genotoxicity in HEK293T ELG1-luciferase cells | hit rate 1.3% among 330,000 | Potency, µM (highest dose often 46 µM), usual class: activators | AID 504466 | HEK293T ELG1-luciferase reporter, luminescence, 16 h; also: nearly all actives have a fitted effect of over 60% in size
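Step 1: seed 2,000 HEK293T ELG1-luciferase cells per well. Step 2: add compound or DMSO, incubate 16 hr at 37 °C. Step 3: ONE-Glo, 30 min at room temperature, read luminescence.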
FLuc modulator = firefly luciferase modulation, counter-screen for miR-21 project; Potency, µM (titrated, usually from 57.5 µM), actives largely listed as inhibitors; P08659; purified FLuc, Km substrates, luminescence inhibition; AID 588342; hit rate 6.9% among 360,000; also: nearly all actives have a fitted effect of over 55% in size
Target sequence (P08659 whole entry, looked up): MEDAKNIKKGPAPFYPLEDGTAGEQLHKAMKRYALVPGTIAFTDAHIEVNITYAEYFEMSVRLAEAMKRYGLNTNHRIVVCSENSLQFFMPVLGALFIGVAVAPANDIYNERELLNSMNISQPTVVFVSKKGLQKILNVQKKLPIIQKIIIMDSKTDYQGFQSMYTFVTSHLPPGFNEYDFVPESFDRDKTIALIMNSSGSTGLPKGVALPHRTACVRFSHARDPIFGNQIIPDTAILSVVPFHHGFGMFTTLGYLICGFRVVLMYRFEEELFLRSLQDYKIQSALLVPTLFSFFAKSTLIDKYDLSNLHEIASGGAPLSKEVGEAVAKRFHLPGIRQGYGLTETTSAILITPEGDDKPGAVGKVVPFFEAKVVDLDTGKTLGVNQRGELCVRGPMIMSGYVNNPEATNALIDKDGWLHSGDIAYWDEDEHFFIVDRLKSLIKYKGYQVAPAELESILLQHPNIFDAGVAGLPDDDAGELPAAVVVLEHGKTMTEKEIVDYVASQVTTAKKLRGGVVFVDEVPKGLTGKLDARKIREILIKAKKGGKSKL
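Biochemical qHTS of compounds, final roughly 60 µM downward over six points, against 10 nM purified firefly luciferase using Km concentrations of substrates (10 uM D-luciferin, 10 uM ATP) in Tris acetate pH 7.5 buffer; luminescence output.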
Rab9 prom act = activators of Rab9 promoter. Huh7 Rab9 promoter-luciferase reporter, luminescence, 24 h. Potency, µM (highest dose often 9.22 µM), most hits filed as activators. hit rate 2.8% among 320,000. AID 485297; also: nearly all actives have a fitted effect of over 60% in size
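Stable Rab9-luc Huh7, 1500 cells/well, 2 h settle; cmpd in DMSO, 24 h, 37 °C/5% CO2; luciferase reagent 10 min RT; luminescence.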
Large screens that a line does not name were inactive. Only some compounds are listed: those with a hit (about 7.5% of all), similar ones and a draw of the others. Calls follow the shape of the dose curve; as a rule, active = well fitted curve in the direction sought with a large enough effect; inconclusive = small, poorly fitted or top-dose-only effect, or another doubt; inactive = no such curve, though single readings can be large; an effect the other way counts as inactive or inconclusive.

CSc1sc(C(=O)N2CCc3ccccc32)cc1S(=O)(=O)C(C)C	none (no result: SMN2 splice enh)
CC(c1ccccc1)N(C)C(=O)CN1CCN(S(=O)(=O)c2ccc3c(c2)OCCCO3)CC1 (configuration not stated)	none (no result: SMN2 splice enh)
O=C(NC1CCCc2ccccc21)c1cc(S(=O)(=O)N2CCOCC2)ccc1F (configuration not stated)	none
COc1cccc(NC(=O)COc2ccccc2C(N)=O)c1	NPC1 promoter act 2.8µM, SMN2 splice enh 4µM, ELG1 genotox 7.9µM, FLuc modulator 2.4µM, Rab9 prom act 2µM
C/C(=N/OC(=O)CC(C)C)c1cc(-c2ccc(Cl)cc2)no1	NPC1 promoter act inconclusive, SMN2 splice enh 17.8µM, ELG1 genotox inconclusive, FLuc modulator inconclusive, Rab9 prom act 2.82µM
O=C(CSc1nnc(NC(=O)c2ccco2)s1)Nc1ccccc1Br	none (no result: SMN2 splice enh)
O=C1Nc2ccccc2N(O)N1c1cc(-c2cccc(Cl)c2)no1	FLuc modulator 21µM (no result: SMN2 splice enh)
CCOC(=O)CN1C(=O)S/C(=C/C=C/c2ccc(N(C)C)cc2)C1=O	NPC1 promoter act inconclusive, SMN2 splice enh inconclusive, ELG1 genotox inconclusive, FLuc modulator 4.8µM, Rab9 prom act 3.5µM
COc1ccc(/C(N)=N/OC(=O)c2ccc(OC)c([N+](=O)[O-])c2)cc1OC	none (no result: SMN2 splice enh)
COc1cc2c(cc1OC)CN(C(=O)CCC(=O)c1ccc(F)cc1)CC2	none (no result: NPC1 promoter act, SMN2 splice enh, FLuc modulator, Rab9 prom act)
COc1cccc(/C=N/NC(=O)NC2CCCCC2)c1O	NPC1 promoter act inconclusive, ELG1 genotox inconclusive, FLuc modulator 17µM, Rab9 prom act inconclusive (no result: SMN2 splice enh)
COc1ccc(CNC(=O)c2cc(-c3ccc(Cl)cc3)n[nH]2)cc1	none (no result: NPC1 promoter act, SMN2 splice enh, ELG1 genotox, Rab9 prom act)
CC(C)c1ccc(/C=C/C2=NNC(=O)CC2)cc1	SMN2 splice enh 10µM, ELG1 genotox inconclusive, FLuc modulator 5.4µM, Rab9 prom act inconclusive
O=C(Nc1nc2ccc(F)cc2s1)C1CCN(S(=O)(=O)c2cc([N+](=O)[O-])ccc2Cl)CC1	FLuc modulator 11µM
O=C(CSc1ncccc1-c1nc2ccccc2[nH]1)Nc1ccc2c(c1)OCCO2	FLuc modulator 27µM
Cc1cc(=O)[nH]c(SCc2cccc3ccccc23)n1	none (no result: SMN2 splice enh)
C=CCSc1nncn1/N=C/c1ccc(OC)cc1	NPC1 promoter act 2.8µM, SMN2 splice enh 13µM, ELG1 genotox 21µM, FLuc modulator 6.7µM, Rab9 prom act 2.2µM
Cc1ccc(S(=O)(=O)N2CCC(C(=O)OCCOc3ccccc3)CC2)cc1C	none (no result: SMN2 splice enh)
Cc1ccc(C(=O)Nc2ccccc2C(=O)NC(CC(=O)O)C(=O)O)cc1 (configuration not stated)	FLuc modulator 15µM
CC1CCC(C(C)C)C(OC(=O)Cn2c(-c3ccccc3)[n+](C)c3ccccc32)C1 (configuration not stated)	none
Cc1cccc(NC(=O)Nc2cccc(C#N)c2)n1	NPC1 promoter act inconclusive, SMN2 splice enh 15.8µM, FLuc modulator inconclusive, Rab9 prom act inconclusive
CC(C)(C)C(=O)Nc1ccccc1C(=O)Nc1ccccn1	none
CCc1ccc(NC(=O)C2C3C=CC(C4CC34)C2C(=O)O)cc1 (configuration not stated)	SMN2 splice enh inconclusive, FLuc modulator 2.1µM
CCSc1nnc(NC(=O)c2ccccc2)s1	NPC1 promoter act 3.55µM, SMN2 splice enh 11.2µM, ELG1 genotox inconclusive, FLuc modulator 13.5µM, Rab9 prom act 3.16µM
CCOc1cccc2cc(C(=O)N3CCc4ccccc4C3)c(=O)oc12	none
C=CCNC(=O)c1onc(CSc2ccc(Cl)cc2)c1C(=O)NCC=C	none (no result: SMN2 splice enh)
O=C(NCc1ccco1)c1cccc(S(=O)(=O)N2CCc3ccccc32)c1	none
C=CCNC(=O)c1onc(CSc2ccc(Cl)cc2)c1C(=O)O	SMN2 splice enh inconclusive, FLuc modulator 16.9µM
COc1ccccc1C(=O)N1CCC(N2CCN(c3ccccc3OC)CC2)CC1	none (no result: SMN2 splice enh)
CCOC(=O)Cc1nnn(CC(=O)OCC)n1	none
CC(C)C(=O)NNc1nc2ccccc2s1	NPC1 promoter act inconclusive, SMN2 splice enh inconclusive, ELG1 genotox 18µM, FLuc modulator inconclusive, Rab9 prom act inconclusive
COC(=O)c1c(NC(=O)c2c(C)noc2C)sc2c1CCCCCC2	none
Cc1ccc(NC(=O)N2CCC(C(=O)c3ccc(F)cc3)CC2)cc1	none (no result: SMN2 splice enh)
CC(C)(C)c1ccc(C(=O)N2CCC(C(=O)NCC3CCCO3)CC2)cc1 (configuration not stated)	SMN2 splice enh 11.2µM, FLuc modulator inconclusive, Rab9 prom act inconclusive
Cc1ccc(-n2c(=O)c3oc4ccccc4c3n(Cc3ccccc3F)c2=O)cc1C	none (no result: NPC1 promoter act, SMN2 splice enh, ELG1 genotox, Rab9 prom act)
Cc1cccc(-c2cc3nc4c(c(N5CCCC(O)C5)n3n2)CCC4)c1 (configuration not stated)	none
COc1cccc(NC(=O)CSc2nc3ccccc3c(=O)n2C)c1	none (no result: SMN2 splice enh)
Cc1nn2c(-c3ccc(F)cc3)ccnc2c1Br	none (no result: SMN2 splice enh)
O=C(CCCn1c(=S)[nH]c2ccsc2c1=O)NCc1ccco1	none
COC(=O)c1c(NC(=O)C2CC2)sc(C(=O)Nc2ccccc2)c1C	NPC1 promoter act inconclusive, SMN2 splice enh 1.1µM, FLuc modulator inconclusive, Rab9 prom act inconclusive
Cc1cc(C)cc(N=c2c([N+](=O)[O-])nn(-c3ccc4c(c3)OCCO4)n2O)c1	none
Clc1ccc2nc(CSc3nncn3-c3ccccc3)cn2c1	none
COc1ccc(CCNC(=O)C(=O)c2cn(CC(=O)N3CCOCC3)c3ccccc23)cc1OC	FLuc modulator 21µM (no result: SMN2 splice enh)
CCOC(=O)Cn1c(-c2ccccc2)ccc(C#N)c1=O	none
CCOC(=O)N1CCN(C(=O)CNC(=O)c2nn(-c3ccc(OC)cc3OC)c(=O)c3ccccc23)CC1	ELG1 genotox inconclusive, FLuc modulator 3.79µM (no result: SMN2 splice enh)
COc1ccc(NC(=O)c2nc3ccccc3s2)cc1	NPC1 promoter act 3.5µM, SMN2 splice enh inconclusive, ELG1 genotox 1.3µM, FLuc modulator 1.1µM, Rab9 prom act 1.6µM
Cc1cc(C(=O)COc2ccccc2Cl)c(C)n1-c1ccc2c(c1)OCO2	SMN2 splice enh inconclusive, ELG1 genotox inconclusive, FLuc modulator 21µM
CC(C)c1ccc(/C=N/NC(=O)c2ccccc2Cl)cc1	ELG1 genotox inconclusive, FLuc modulator 24µM (no result: SMN2 splice enh)
O=C(CCC1CCCC1)Nc1ccc(Br)cn1	NPC1 promoter act inconclusive, SMN2 splice enh inconclusive, Rab9 prom act 2.24µM
Cc1nc(SCCC(=O)O)c2cc(-c3ccccc3)sc2n1	FLuc modulator 0.67µM (no result: SMN2 splice enh)
CCCCN1CCc2c([nH]c3ccccc23)C1=O	NPC1 promoter act inconclusive, SMN2 splice enh inconclusive, ELG1 genotox inconclusive, Rab9 prom act 2.51µM
COCCn1c(C)cc(C(=O)COc2ncnc3ccc(Br)cc23)c1C	none
O=C(N/C(=C/c1cn(-c2ccccc2)nc1-c1ccccc1)C(=O)N1CCOCC1)c1ccc(Cl)cc1Cl	none
O=C(CSc1nncc2ccccc12)Nc1cccc(C(=O)O)c1	ELG1 genotox inconclusive, FLuc modulator 11µM (no result: SMN2 splice enh)
CC(=O)Nc1cccc(NC(=O)COc2ccccc2C)c1	FLuc modulator 15µM (no result: SMN2 splice enh)
Cc1ccn2cc(-c3cccc(NS(C)(=O)=O)c3)nc2c1	NPC1 promoter act 3.16µM, ELG1 genotox inconclusive, FLuc modulator 6.75µM, Rab9 prom act 2.51µM (no result: SMN2 splice enh)
COc1ccc(OCCCSc2ncccn2)cc1	NPC1 promoter act inconclusive, SMN2 splice enh 25µM, ELG1 genotox 10µM, FLuc modulator 13µM, Rab9 prom act inconclusive
Cc1ccc(N=Cc2c(O)c3ccccc3n(C)c2=O)cc1	FLuc modulator 0.43µM (no result: SMN2 splice enh)
